Measured values reported in ChEMBL document CHEMBL1201862, “PubChem BioAssay data set” (2004).
Among all 1,200 compounds or so, about 140 (12%) were called active. The rule behind the calls is not given here. The full list was thinned out, with actives kept by preference.

Test: CFTR-F508del correctors, dose response, FRT cells, YFP quenching, cherry-pick (AID 743402)
Type: functional, cell-based

Compound | AbsAC35
O=C1NC(=O)C(=Cc2c(Cl)cccc2Cl)C(=O)N1 | 29.4 µM (active)
O=C(Nc1ccccc1)N1CCCCN2[C@@H](CO)[C@H](c3ccc(C#Cc4ccccc4)cc3)[C@@H]2C1 | 31.2 µM (active)
